The campaign covered roughly 2,100 compounds. About 670 (32%) were called active. Inconclusive results (about 50%) are left out. Calls follow the shape of the dose curve; as a rule, active = well fitted inhibition curve with a large enough effect; inconclusive = small, poorly fitted or top-dose-only effect; inactive = no such curve, though single readings can be large or run the other way. The list shows a part of the results.
assay: CMV-Luciferase Counterscreen for Inhibitors of ATXN expression; settings: HEK-293 CMV-luciferase reporter, luminescence, 24 h; series mostly up to 57.5 µM; activity change, negative = inhibition: at the top concentration; also: nearly all actives have a fitted effect of over 55% in size
% is scaled to controls: 0 for no effect and ±100 for the full control effect; potency is read from the fitted curve at half-maximal effect.

SMILES	activity change, negative = inhibition	Potency
Cc1cccc(OCC(=O)Nc2ccc3c(c2)nc(CCN2CCN(c4ccccn4)CC2)n3C)c1	–	14.1 µM (active)
O=C(Nc1cccc(C(F)(F)F)c1)N1CCC(c2nc(-c3ccc(F)cc3)no2)CC1	–	11.2 µM (active)
Cc1ccccc1OCC(=O)N/N=C/c1cccc2cccnc12	–	15.8 µM (active)
COC(=O)c1c(NC(=O)c2ccc([N+](=O)[O-])o2)sc2c1CCN(C(C)C)C2	–	15.8 µM (active)
CC(=O)Nc1cc(-c2ccc(C(=O)NC3CC3)cc2)cn2c(-c3cccc(C(C)=O)c3)cnc12	3.81% (inactive)	–
COc1cccc(/C=N/NC(=O)Cn2nc(C)c([N+](=O)[O-])c2C)c1O	–	8.91 µM (active)
CCCCC(=O)NC(c1ccc(N(C)C)cc1)c1ccc2cccnc2c1O (configuration not stated)	–	1.78 µM (active)
COc1cc(OC)cc(-c2cc3nc(C)c(CCC(=O)O)c(C)n3n2)c1	–	1 µM (active)
CC(C)(C)c1ccc(Oc2ccc(N)cn2)cc1	–	3.98 µM (active)
CC(C)(C)c1ccc(OCCn2nc(C(=O)O)c3ccccc3c2=O)cc1	-11.4% (inactive)	–
O=C(N/N=C/c1ccc(O)cc1O)c1ccc(NC(=O)C2CCCCC2)cc1	–	12.6 µM (active)
O=C(C1CCC(CNS(=O)(=O)c2cccs2)CC1)N1CCN(c2ccc(F)cc2)CC1 (configuration not stated)	–	4.47 µM (active)
C/C(=N\NC(=O)Cc1ccc(Cl)cc1)c1ccccc1O	–	11.2 µM (active)
Cc1cc(C)c2c(N)c3cccc(C)c3nc2n1	–	10 µM (active)
CCCCN1C(=O)/C(=C2/Sc3ccccc3N2C)S/C1=N\c1ncn[nH]1	5.62% (inactive)	–
Cc1sc2ncnc(NCC(O)c3ccc([N+](=O)[O-])cc3)c2c1C (configuration not stated)	–	5.62 µM (active)
CN(C)c1ccccc1-c1cc(NC=O)c2ncc(-c3cccc(C(F)(F)F)c3)n2c1	-12.7% [at 11.4 µM] (inactive)	–
CC1(C)Cc2ccccc2C2=NNC(=O)C2=N1	–	25.1 µM (active)
Cc1ccccc1C(=O)N/N=C/c1ccc([N+](=O)[O-])s1	–	11.2 µM (active)
Cc1nc(SC2CC(=O)N(c3ccccc3)C2=O)n[nH]1 (configuration not stated)	-2.55% (inactive)	–
COc1ccc(NC(C)C(=O)N/N=C/c2c(O)ccc3ccccc23)cc1 (configuration not stated)	–	6.31 µM (active)
CC1CC(C)C[N+](=C2C=C(N3CCCC3)CC(C)(C)C2)C1 (configuration not stated)	–	0.794 µM (active)
COc1ccc(CSCC(=O)N/N=C/c2ccccc2O)cc1	–	25.1 µM (active)

SMILES	activity change, negative = inhibition	Potency
CC(C)(C)S(=O)(=O)/C(C#N)=N/Nc1ccc(Cl)cc1	–	7.94 µM (active)
COc1ccc(/C=C2\SC(=S)N(CCCC(=O)NNC(=O)c3ccccc3O)C2=O)cc1	–	3.98 µM (active)
CCCCNCCCOc1cccc(Cl)c1Cl	-18.4% (inactive)	–
Oc1ccc(Cc2ccccc2)c2cccnc12	–	11.2 µM (active)
O=C1N/C(=N/N=C/c2ccccc2O)SC1Cc1ccc(F)cc1 (configuration not stated)	–	12.6 µM (active)
Clc1ccccc1C(c1ccccc1)(c1ccccc1)n1ccnc1	–	3.16 µM (active)
Cc1cc2oc3ccc(NCCC4CCCN4C)cc3c(=O)c2cc1C (configuration not stated)	6.26% (inactive)	–
Cc1cc(SCC(=O)NN)c2cc(Br)ccc2n1	0.829% (inactive)	–
CCOC(=O)N(C)c1c(CC)nc2c(OCc3ccccc3C)cccn12	–	20 µM (active)
CCOC(=O)Cn1cc(C(=O)c2ccco2)c2ccccc21	-4.82% [at 11.4 µM] (inactive)	–
O=C(O)COc1ccc2oc3ccccc3c2c1	-24.7% [at 11.4 µM] (inactive)	–
COc1cccc(NC(=O)CSc2nc3ncc(Br)cc3[nH]2)c1	193% [at 11.4 µM] (inactive)	–
COc1ccc(S(=O)(=O)Nc2ccc(F)cc2)cc1N(C)S(=O)(=O)c1ccc(Cl)cc1	–	10 µM (active)
Cc1cc2oc3cc(NCCC4CCCN4C)ccc3c(=O)c2cc1C (configuration not stated)	108% (inactive)	–
CN(C)CCNc1ncnc2c1ncn2[C@H]1CN(Cc2ccc(-c3ccccc3)cc2)C[C@@H](CO)O1	-29.3% (inactive)	–
CCOC(=O)N1CCN(c2ccnc3cc(Cl)ccc23)CC1	–	2.51 µM (active)
O=C(NCc1ccco1)/C(=C/c1cccc(C(F)(F)F)c1)c1nc2ccccc2[nH]1	-12% [at 11.4 µM] (inactive)	–
Cc1ccc(NC(=O)COc2ccc(/C=C3/SC(=Nc4ccccc4)N(Cc4cccnc4)C3=O)cc2)cc1	-6.8% (inactive)	–
CC(C)CCn1c(N)c(S(=O)(=O)c2cccs2)c2nc3ccccc3nc21	–	3.16 µM (active)
Cc1ccc(-c2cc(C(=O)NCCCN3CCOCC3)no2)cc1	–	8.91 µM (active)
CCc1ccc(NC(=O)COc2ccc(/C=C(/C#N)c3nc4ccccc4[nH]3)cc2OC)cc1	–	3.55 µM (active)
Cc1ccc(NC(=O)CCC(=O)c2cc(C)sc2C)nc1	301% (inactive)	–
CCOC(=O)C(C(C)=O)c1c(Br)c(O)c(O)c2c(C(=O)c3ccc(C)cc3)coc12 (configuration not stated)	–	2.51 µM (active)

SMILES	activity change, negative = inhibition	Potency
CCn1c2ccccc2c2cc(/C=N/NC(=O)c3ccncc3)ccc21	–	2.82 µM (active)
COCCCn1c(N)c(-c2nc3ccccc3n2C)c2nc3ccccc3nc21	–	17.8 µM (active)
Cn1nnnc1Sc1ncnc2scc(-c3cccc(S(C)(=O)=O)c3)c12	–	14.1 µM (active)
N=c1n(CCCOc2ccccc2Cl)c2ccccc2n1CC(N)=O	2.57% (inactive)	–
Cc1cc(C)n(-c2nc(NCCN(C)C)c3c4c(sc3n2)COC(C)(C)C4)n1	-12.1% [at 11.4 µM] (inactive)	–
CN(CC(=O)NCc1ccc(F)cc1)CC(=O)Nc1ccc(Cl)c(C(F)(F)F)c1	–	17.8 µM (active)
CC(C)(C)OC(=O)NNc1c2ccccc2nc2ccccc12	–	2.24 µM (active)
O=C(N/N=C/c1c(O)ccc2ccccc12)c1cccc(C(F)(F)F)c1	–	2.82 µM (active)
O=C(c1ccc(CS(=O)Cc2ccccc2Cl)o1)N1CCN(c2cccc(Cl)c2)CC1 (configuration not stated)	–	20 µM (active)
CN(C)C(=O)c1cccc(-c2cnc3c(NC=O)cc(-c4ccccc4N(C)C)cn23)c1	-27.7% [at 11.4 µM] (inactive)	–
CCCCn1c(=N)n(CCOc2ccc(C)cc2)c2ccccc21	–	10 µM (active)
C/C(=N\NC(=O)c1cc(-c2cccnc2)nc2ccccc12)c1ccc(O)cc1O	–	2.51 µM (active)
Cc1cc(NC(c2cccnc2)c2ccc3cccnc3c2O)no1 (configuration not stated)	–	3.98 µM (active)
Oc1c(CN2CCCCC2)ccc2cccnc12	–	12.6 µM (active)
NC(=O)N/N=C/c1c(O)ccc2oc3c(c12)CCCC3	111% (inactive)	–
CC(NC(=O)Nc1cccc([N+](=O)[O-])c1)(C(F)(F)F)C(F)(F)F	–	17.8 µM (active)
Cc1cc(C)c2nc(N3CCCC(C(=O)N4CCN(c5ncccn5)CC4)C3)sc2c1 (configuration not stated)	–	3.55 µM (active)
CCN1CCN(c2ccc(S(=O)(=O)N3CCCCC3)cc2NC(=O)c2ccc([N+](=O)[O-])s2)CC1	–	3.16 µM (active)
Cc1ccc(NC(=O)c2cnc(N3CCN(c4ccccn4)CC3)c3ccccc23)c(Br)c1	–	14.1 µM (active)
Cc1ccc(SC2=C(Sc3ccc(C)cc3)C(=O)c3ccccc3C2=O)cc1	68.6% (inactive)	–
CC1=CC(C)(C)Nc2ccc(OC(=O)CN3C(=O)c4cccc5cccc(c45)C3=O)cc21	–	15.8 µM (active)
CCN(CC)CCn1c2ccccc2c2cnc(N)c(C#N)c21	-22.5% [at 11.4 µM] (inactive)	–
COC(=O)[C@H]1C[C@H](OC(=O)NC2CC2)[C@@]2(O)CN(S(=O)(=O)c3ccc(C)cc3)CC2[C@H]1C(=O)OC (some centres not stated)	4.52% [at 11.4 µM] (inactive)	–

SMILES	activity change, negative = inhibition	Potency
Cc1cc(C)c(C(=O)N2CCCC(N3CCN(c4cccc(C(F)(F)F)c4)CC3)C2)o1 (configuration not stated)	–	3.55 µM (active)
COc1ccc(-c2noc(CCCC(=O)NC3CCCC3)n2)cc1	–	7.94 µM (active)
Cc1ccc(Cl)cc1N1CCN(C(=O)CCS(=O)(=O)c2ccc3c(c2)NC(=O)CO3)CC1	–	14.1 µM (active)
CCC1(c2ccccc2)ON(c2c(Br)cccc2Br)C1=O (configuration not stated)	–	17.8 µM (active)
CCCCC(=O)OCC(=O)C1(O)Cc2c(O)c3c(c(O)c2C(OC2CC(NC(=O)C(F)(F)F)C(O)C(C)O2)C1)C(=O)c1c(OC)cccc1C3=O (configuration not stated)	–	3.16 µM (active)
Cc1cc(C)c(C(=O)/C=C/c2ccc(C(C)C)cc2)c(=O)[nH]1	–	8.91 µM (active)
O=C(CCCN1C(=O)/C(=C/c2ccccc2Cl)SC1=S)NNC(=O)c1ccc(Cl)cc1	–	3.98 µM (active)
C=CCOC(=O)C1=C(C)NC(SCC)=C(C#N)C1c1ccc(Cl)cc1 (configuration not stated)	–	20 µM (active)
Cc1cc(Oc2ccc(Cl)cc2)nc(-c2ccccn2)n1	-22.3% (inactive)	–
CN(C)S(=O)(=O)c1ccc(-c2csc(N/N=C/c3ccco3)n2)cc1	–	2.51 µM (active)
Cc1ccc(C(=O)NNC(=O)CCCN2C(=O)/C(=C/c3ccccc3Cl)SC2=S)cc1	–	11.2 µM (active)
O=C(CCN1CCN(c2ccccc2)CC1)N/N=C/c1ccccc1O	–	0.501 µM (active)
O=C(NN=Cc1ccccc1O)c1cccc([N+](=O)[O-])c1	–	3.98 µM (active)
O=C(Nc1c(Cl)cccc1Cl)Oc1cccc2cccnc12	–	10 µM (active)
N#Cc1ccc(/C=C\c2nccc3c2[nH]c2ccccc23)cc1	-24% [at 11.4 µM] (inactive)	–
O=C(Nc1nc(-c2ccc(F)c(F)c2)cs1)Nc1ccc(F)cc1F	6.09% [at 11.4 µM] (inactive)	–
CCN(CC)c1cc(C)c2cc(NC(=O)c3ccccc3OC)ccc2n1	-29.6% (inactive)	–
O=C(Nc1ccc(N2CCN(C(=O)c3ccco3)CC2)c(Cl)c1)c1cccs1	–	20 µM (active)
COC(=O)N/N=C/c1cn(CC(C)COc2ccccc2)c2ccccc12 (configuration not stated)	–	17.8 µM (active)
CCCCC(=O)NC(c1ccc(OC)c(OC)c1)c1ccc2cccnc2c1O (configuration not stated)	–	2.82 µM (active)
COCC(=O)OC/C(O)=C(\C#N)c1nc2ccccc2[nH]1	-13.1% [at 11.4 µM] (inactive)	–
CCn1c2ccccc2c2cc(NC(=O)COC(=O)c3cccc(S(=O)(=O)NC)c3)ccc21	21.7% (inactive)	–
CCC(=O)OCCNc1cc(Sc2nc3ccccc3[nH]2)c2nonc2c1[N+](=O)[O-]	-17% [at 11.4 µM] (inactive)	–

Source: PubChem BioAssay AID1745847 (National Center for Advancing Translational Sciences (NCATS), 2022)
